Measurements as given in PubChem BioAssay (NCI).
Where “and” joins values, the source holds several entries; their conditions need not be identical. Equal values may be shown once. The panel holds about 79,000 compounds, 15% with a hit somewhere; the sample as a whole holds those more often. A number with no mark means an inactive call. Calls of active or inactive are those of the source. Cut-off read from the data, not from the text of the source: active = growth inhibition above about 70%; inactive = the rest.

Legend:
[1] = NCI Yeast Anticancer Drug Screen. Data for the rad50 strain (AID 155);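 note: 0% = growth of vehicle-only cultures of the same strain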; settings: S. cerevisiae rad50 strain growth inhibition, stronger effect = higher value; at 50.0 µM unless noted
Outline: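 A DNA repair-deficient yeast mutant serves as the test organism; compound-induced growth inhibition is calculated against vehicle-treated cells.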

[2] = NCI Yeast Anticancer Drug Screen. Data for the mec2-1 strain (AID 157); settings: S. cerevisiae mec2-1 strain, stronger effect = higher value; at 50.0 µM unless noted
Outline: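 Mutant yeast (mec2-1) grown with compound; growth inhibition relative to vehicle control reported.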

[3] = NCI Yeast Anticancer Drug Screen. Data for the sgs1 mgt1 strain (AID 161);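 note: 0% = growth of cultures given vehicle only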; settings: S. cerevisiae sgs1 mgt1 strain, stronger effect = higher value; at 50.0 µM unless noted
Outline: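 Growth of a repair-deficient yeast mutant was monitored after compound treatment and expressed as inhibition relative to vehicle-treated cultures.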

[4] = NCI Yeast Anticancer Drug Screen. Data for the cln2 rad14 strain (AID 165);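 note: 0% = growth equal to vehicle treated cultures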; settings: S. cerevisiae cln2 rad14 strain, stronger effect = higher value; at 50.0 µM unless noted
Outline: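 Readout is yeast growth inhibition versus vehicle-treated controls, using a strain with cln2 and rad14 alterations exposed to compound.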

[5] = NCI Yeast Anticancer Drug Screen. Data for the bub3 strain (AID 167); settings: S. cerevisiae bub3 mutant strain, stronger effect = higher value; at 50.0 µM unless noted
Outline: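 Inhibition values come from growth of compound-treated mutant yeast normalised to vehicle-treated controls.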

[6] = NCI Yeast Anticancer Drug Screen. Data for the mlh1 rad18 strain (AID 175); settings: S. cerevisiae mlh1 rad18 strain growth inhibition, stronger effect = higher value; at 50.0 µM unless noted
Outline: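 Genetically defined yeast (DNA repair-deficient) exposed to compounds; growth inhibition determined relative to vehicle.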

SMILES | growth inhibition [1] | growth inhibition [2] | growth inhibition [3] | growth inhibition [4] | growth inhibition [5] | growth inhibition [6]
C(CCCC1CO1)CCC1CO1 (centres undefined) | 24.5% | 18.3% | 17.7% | -36.5% | 11.1% | 7.65%
Nc1nc(CCc2ccc(NC(=O)CBr)cc2)c(CCCCc2ccccc2)c(=O)[nH]1 | 16.4% | 1.85% | 25.8% | 24.2% | 3.75% | 16.2%
O=CC(CO)C(C=O)n1ncc2ccccc21 (centres undefined) | 30.2% | 7.7% | 28.3% | 9.55% | 13.3% | 30.8%
NC(=O)c1ccccc1NC(=O)C(=O)C(C(=O)c1ccc(Cl)c(Cl)c1)C1OC(=O)c2ccccc21 (centres undefined) | 53.2% | 46.9% | 32.9% | 67.5% | 57.9% | 44.6%
O=I(=O)c1ccccc1 | 3.95% | 9.7% | 17.5% | 26.6% | 20.1% | 17.9%
CCc1ccc2c(c1)C(=O)c1ccccc1C2=O | 4% | 21.8% | 11.1% | -9.5% | 25.7% | 26.6%
CCCCCCCCCCCCCCCCCC(=O)N/N=C/c1cc(C(C)(C)C)c(O)c(C(C)(C)C)c1 | -32.6% | 13.7% | -14.1% | -35.2% | -1.1% | 2.45%
Cc1ccc(N=C2S/C(=C3/CCC=C3N3CCOCC3)N(c3ccc(Cl)cc3)C2=Nc2ccc(C)cc2)cc1 | -8.9% | -13.4% | -14.9% | -14.6% | -22.4% | -28%
CC(C)C(=O)OC1(CC2CCCCN2C)CCCCC1 (centres undefined) | -3.2% | 13.7% | 3.95% | -5.8% | 5.3% | 6.85%
O=C(CCS(=O)(=O)CCC(=O)c1ccccc1)c1ccccc1 | -12.3% | 11.8% | 2.25% | -6.35% | -4.4% | 3.1%
CC(=O)N(CCC(C)C)CCC(C)C | 17.9% | 2.3% | 5.5% | 14.3% | -8.05% | -11.2%
Cc1[nH]n(-c2ccc(Cl)cc2)c(=O)c1N=Nc1cccc(C(F)(F)F)c1 | 21.8% | 2.05% | 2.1% | 7.45% | -2.05% | 2%
CN(C)c1ccc(N)c(N)c1 | -13.5% | -34.8% | -4.45% | 12.1% | 5.95% | -12.9%
Cc1cc(=O)n2nc(CSc3nnc(N)s3)sc2n1 | -0.7% | 0.5% | 7.35% | 5.55% | 10.5% | 4.2%
CC(=O)CC(=O)c1ccc(C(=O)CC(C)=O)cc1.[Fe] | -8.1% | -2.35% | -8.3% | 11.7% | 14.4% | 2.15%
O=c1nc2sccn2c2ncccc12 | -18.5% | 5.35% | -11.8% | 46.6% | 10.9% | 16.1%
CC(=O)CCOC(=O)c1cc([N+](=O)[O-])cc([N+](=O)[O-])c1 | 13.2% | -4.1% | 14.4% | 2.6% | 16.9% | 3%
CC1=C(c2ccccc2)C(c2ccccc2)=C(C)C1=NNc1ccc([N+](=O)[O-])cc1[N+](=O)[O-] | 10.6% | 11.8% | 0.8% | 16.4% | -3.25% | 1.4%
O=C(Nc1ccc2c(c1)Cc1c(F)cccc1-2)C(F)(F)F | -4.8% | -16.4% | -3.95% | -7.95% | 9.45% | 11.2%
CCOc1cc(OCC)c2c(c1)C(=O)OC2=O | 4.15% | -3.8% | 10% | 4.05% | -34.4% | -10.2%

SMILES | growth inhibition [1] | growth inhibition [2] | growth inhibition [3] | growth inhibition [4] | growth inhibition [5] | growth inhibition [6]
O=C(Nc1cccc(Cl)c1)Oc1c([N+](=O)[O-])cc(Cl)cc1[N+](=O)[O-] | 13.2% | 6.75% | 21.1% | -12% | 0.15% | 28.3%
O=[N+]([O-])c1ccc(-n2nnc(C3=NCCCN3)c2-c2ccc(Cl)cc2)cc1 | -11.3% | -8.1% | -5.75% | 8.6% | 5.55% | -19.6%
O=C(Oc1ccc(Cl)cc1)c1ccc([N+](=O)[O-])cc1 | 12.2% | 26.1% | 9.9% | 2.7% | 8.65% | 0.2%
CN1N=C(c2ccncc2)OC1c1cccc(F)c1 (centres undefined) | -58% | -45.4% | -25.6% | 6.5% | 4.9% | -16%
Cc1cc(C)c2c(c1)CC(C)(C)CC2=O | 4% | -7.95% | -1.1% | 2.5% | -4.55% | -2.6%
N#CC1(c2ccccc2)CCC1 | 4.85% | -24.9% | 7.5% | 16.6% | 6.4% | 5.1%
NN=C(c1ccc([N+](=O)[O-])cc1)c1ccc([N+](=O)[O-])cc1 | -3.3% | 0.55% | -25.6% | -9.65% | 27% | -0.7%
COc1ccc(C2(O)OCC(COc3cc(C)c(Cl)c(C)c3)O2)cc1OC (centres undefined) | -10% | 1.35% | 8.85% | 18.5% | -6.05% | 3.45%
OCC1OC(O)C(O)C(O)C1O (centres undefined) | 5.05% and 8.6% | 1.75% and 15.1% | -0.95% and -5.85% | -19.4% and 16.8% | -4.1% and 2.1% | 3.1% and 14.4%
C=C(C)C(C)/C(C)=N/NC(N)=O (centres undefined) (tested in a mixture with another compound) | 6.85% | 3.3% | -5.75% | 10.4% | 10.6% | -15.8%
O=c1n(CC2CO2)c(=O)n(CC2CO2)c(=O)n1CC1CO1 (centres undefined) | -8.4% and -1.15% | 11.6% and 8.65% | 19.7% and -18.9% | -25.3% and -6.25% | 26.1% and -34% | 28.1% and 2.45%
O=c1nc(NCc2ccco2)ccn1C1OC(CO)C(O)C1O (centres undefined) | 12.3% | 9.45% | 12.6% | 13.9% | -0.2% | 14.6%
CC(C)CCOB(OCCC(C)C)OCCC(C)C | -25.9% | -40.1% | -6.6% | 2.45% | -26.6% | -23.2%
CC(C)(C)OC(=O)NCC(=O)NC1C/C(=N\O)c2sccc21 (centres undefined) | 17.4% | 5.8% | 11.3% | 15.6% | -5.35% | 39.5%
O=C(O)c1ccc(/C=N/N=C2c3ccccc3-c3ccccc32)cc1 | 66.6% | 35.5% | 41% | 72.1% (active) | -4.5% | 64.2%
NC(=S)/N=C(/c1nc2ccc(Cl)cc2[nH]c1=O)C(O)c1ccccc1Cl (centres undefined) | -2.85% | -21.8% | -20.2% | 4.35% | 22.5% | 5.75%
CN(C)c1ccc(C=Nc2c(N)n(C)c(=O)n(C)c2=O)cc1 | -12.3% | -0.2% | -11.2% | -32.7% | -9.45% | -2.9%
O=S(=O)(O)c1cc(N=[N+]([O-])c2ccc(N=Nc3ccccc3)cc2S(=O)(=O)O)ccc1/C=C/c1ccc(N=[N+]([O-])c2ccc(N=Nc3ccccc3)cc2S(=O)(=O)O)cc1S(=O)(=O)O | 28.6% | 11.9% | 9.8% | 7.15% | 0.8% | 50.4%
COc1c(OC2OC(CO)C(O)C(O)C2O)cc2c(c1OC)-c1ccc(OC)c(=O)cc1[C@@H](NC(C)=O)CC2 (some centres undefined) | -4.2% | 9.6% | 3.8% | 3.65% | -0.1% | 8.05%
